Bioassay records: PubChem BioAssay, National Center for Advancing Translational Sciences (NCATS)
HP1b binding inh – blocks HP1-beta chromodomain binding to methylated histone tails. AID 540317. P83916. AlphaScreen HP1-beta / biotin-H3K9me3 peptide binding. Potency, µM (titrated, usually from 114 µM), without a hit: top-dose activity change, negative = inhibition, most hits filed as inhibitors. 390,000 compounds, 0.56% hits; further: nearly all actives have a fitted effect of over 70% in size
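Compound inhibition of the preformed complex between 50 nM HP1-beta and 50 nM biotinylated H3K9me3 peptide was read by AlphaScreen. Buffer was PBS pH 7.4 with 0.01% Tween-20. Incubations ran 30 min at room temperature, with 10 ug/mL donor/acceptor beads.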
BAZ2B inh – BAZ2B (human) inhibition; 360,000 compounds, 4.4% hits; Potency, µM (doses to about 114 µM), for the others: at the highest dose activity change, negative = inhibition, usual class: inhibitors; Q9UIF8; AlphaScreen BAZ2B-H3K14Ac peptide displacement; further: on the % scale 0 is the no-effect control and ±100 the full control effect; nearly all actives have a fitted effect of over 60% in size
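BAZ2B 50 nM plus b-H3(5-23)K14Ac 50 nM, PBS pH 7.4/0.01% Tween-20, 30 min RT; compound added (max 110 uM), 30 min RT; streptavidin donor/Ni-chelate acceptor beads 10 ug/mL final, 20 min dark; AlphaScreen read.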
L3MBTL1 inh – blocks human L3MBTL1; 230,000 compounds, 0.66% hits; Potency, µM (titrated, usually from 57.1 µM), for inactives: top-dose activity, negative = inhibition, hits mostly inhibitors; AlphaScreen L3MBTL1–H3K9me1 peptide binding; further: on the % scale 0 is the no-effect control and ±100 the full control effect; nearly all actives have a fitted effect of over 60% in size
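Displacement of a biotinylated histone H3(1-15) peptide monomethylated at Lys9 (75 nM) from L3MBTL1 (50 nM) was measured by AlphaScreen after a 30 min room-temperature compound incubation; cefsulodin titration served as intraplate control.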
G9a block – inhibitors of human histone lysine methyltransferase G9a; Q96KQ7; G9a H3K9 monomethylation, AlphaScreen, 2 h; Potency, µM (highest dose often 102 µM), without a hit: top-dose activity, negative = inhibition, usual class: inhibitors; 350,000 compounds, 8.8% hits; further: on the % scale 0 is the no-effect control and ±100 the full control effect; nearly all actives have a fitted effect of over 75% in size
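G9a (20 nM) preincubated 15 min RT with compounds, then 500 nM biotinylated H3K9 peptide and 20 uM SAM added; 2 h RT reaction. Monomethyl-H3K9 product detected by AlphaScreen with anti-H3K9me1 antibody, streptavidin donor and anti-rabbit IgG acceptor beads.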
Sfp inh – inhibitors of Bacillus subtilis Sfp phosphopantetheinyl transferase. Potency, µM, for the others: largest response in the series, negative = inhibition, usual class: inhibitors. Biochemical Sfp PPTase activity, qHTS. 310,000 compounds, 3.5% hits. Q9F4F7;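 further: the enzyme is Sfp with the accession as filed and its product quenches rhodamine fluorescence; 0% = enzyme reaction without inhibitor and -100% = no enzyme wells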
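With Hepes-Na pH 7.6 buffer containing 10 mM MgCl2, Sfp (15 nM) modified BHQ-2-YbbR (12.5 uM) using rhodamine-CoA (5 uM). Two reads 30 minutes apart at 525/598 nm yielded each well's rate.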
JMJD2A Tudor – blocks the human JMJD2A Tudor domain | 390,000 compounds, 4.4% hits | Potency, µM (top dose mostly 114 µM), inactives show at the top dose activity change, negative = inhibition, actives largely listed as inhibitors | AlphaScreen JMJD2A-Tudor / H3K4me3 peptide binding; further: on the % scale 0 is the no-effect control and ±100 the full control effect; nearly all actives have a fitted effect of over 50% in size
* marks the source's active call; other numbers are inactive results; ? = inconclusive; · = no result given; ! = not confirmed by another sample; [ ] = remark or other dose. Only some compounds are listed: those with a hit (about 12% of all), similar ones and a draw of the others. The call rests on the fitted dose curve; in most records, active means well fitted curve in the direction sought with a large enough effect; inconclusive means small, poorly fitted or top-dose-only effect, or another doubt; inactive means no such curve, though single readings can be large; an effect the other way counts as inactive or inconclusive. Potency means the concentration at half of the fitted maximal effect.

SMILES	HP1b binding inh	BAZ2B inh	L3MBTL1 inh	G9a block	Sfp inh	JMJD2A Tudor
CCCCc1nc2cc(C(=O)N3CCCCC3C(=O)OC)ccc2o1 (configuration not stated)	10.7%	-1.9%	·	17.2%	16.1%	22.4µM*
COc1ccc(NC(=O)CSc2nc3c(oc4ccccc43)c(=O)n2-c2ccccc2)cc1OC	39.5%	-1.8%	·	0.3%[59 µM]	·	-8.0%
Cc1ccccc1OCC(=O)Nc1nnc(S(=O)(=O)N2CCCCCC2)s1	-11.0%	-28.9%	·	-40.7%[59 µM]	·	-30.3%
CCN(Cc1ccccc1)C(=O)C(CC(C)C)NS(=O)(=O)c1ccc2c(c1)CCN2C(C)=O (configuration not stated)	11.8%	·	·	1.6%[59 µM]	·	-16.0%
Nc1c(C(=O)c2cccs2)oc2ccccc12	21.7%	10.8%	17.4%	27.5%	-7.9%	-18.7%
CC1(C)Cc2nc3sc4c(NCCO)ncnc4c3cc2CS1	8.4%	-20.0%	-7.5%	·	-11.0%	-30.2%
Cc1ccc(OCC(=O)NCCNC(=O)c2ccncc2)cc1	-0.4%	9.4%	·	12.8%	8.1%	-9.8%
COC(=O)c1c(C)oc2ccc(N(C(=O)c3ccncc3)S(=O)(=O)c3ccc(C)cc3)cc12	13.1%	-29.2%	·	21.6%[2.33 µM]	4.0%	-16.8%
CN(C)/C=N/c1sc2c(c1C#N)CCCC2	12.8%	?	-15.4%	50.1µM*	44.7µM*	-32.2%
Cc1ccc(NC(=S)NNC(C)(C)C)cc1	0.5%	-26.6%	-1.3%	44.7µM*	8.0%	-19.6%
c1ccc(-c2cc(N3CCOCC3)nc3ccccc23)cc1	8.7%	50.1µM*	·	4.47µM*	56.2µM*	3.16µM*
N#Cc1c(Nc2cccc(F)c2)sc(C(=O)c2ccc(Cl)cc2)c1N	5.3%	?	·	11.2µM*	·	-15.3%
O=C(CCc1c[nH]c2ccccc12)OCc1cccc([N+](=O)[O-])c1	?	?	·	39.8µM*	3.8%	?
O=[N+]([O-])c1ccc(N/N=C/c2cccc(O)c2O)c(S(=O)(=O)N2CCOCC2)c1	1.0%	?	-8.6%	35.5µM*	-6.0%	-20.7%
O=C(CCSc1ccccc1)Nc1ccc(S(=O)(=O)N2CCOCC2)cc1	49.4%	56.2µM*	·	-45.5%	-13.3%	-23.8%
Cc1nnc(SCC(=O)c2ccc(S(=O)(=O)N3CCOCC3)cc2)n1-c1ccccc1	-6.7%	-3.7%	-2.8%	?	31.6µM*	?
Cc1[nH][nH]c(=O)c1C(c1ccc(-c2cccc(C(=O)O)c2)o1)c1c(C)[nH][nH]c1=O	?	79.4µM*	25.1µM*	17.8µM*	15.8µM*	56.2µM*
Cc1cc(C)nc(SCC(=O)c2cc3ccccc3oc2=O)n1	34.7%	-33.5%	-2.6%	?	17.8µM*	-20.8%
CCN(Cc1ccccc1)C(=O)CCc1nc(-c2ccc(C)cc2)no1	80.3%	43.3%	24.3%	139.8%	-6.1%	20.4%
COc1ccc2c(Sc3ccccc3)c(C(=O)N3CCC(C)CC3)[nH]c2c1	40.4%	4.3%	·	-49.5%[59 µM]	·	-7.0%
Cc1[nH]c2ccccc2c1-c1csc(NC(=O)CSCC(=O)O)n1	16.5%	-32.4%	-12.6%	?	-9.5%	-13.9%
C=C(C)C(=O)NNc1ccccc1	28.4%	-4.9%	8.1%	11.2µM*	-10.9%	-4.9%
CN1CCC(N(C)S(=O)(=O)c2ccc(NC(=O)COc3ccc(Br)cc3Cl)cc2)CC1	-6.2%	?	-12.0%	7.1%[0.501 µM]	·	-26.9%
O=C(Nc1ccc2c(c1)OCCO2)NC1(C(F)(F)F)Oc2ccccc2O1	-3.3%	-8.7%	·	2µM*	?	?
Cn1c2c(c(=O)n(C)c1=O)[C@@]1(C(=O)Nc3ccccc31)C(C#N)=C(N)O2	14.8%	-5.9%	-7.1%	44.7µM*	-9.1%	-16.3%
SMILES	HP1b binding inh	BAZ2B inh	L3MBTL1 inh	G9a block	Sfp inh	JMJD2A Tudor
CC1CN(c2oc(COc3ccc(Cl)cc3Cl)nc2C#N)CC(C)O1 (configuration not stated)	-49.2%	35.5µM*	-13.2%	?	7.6%	?
CCc1cccc(CC)c1NC(=O)c1cc(S(=O)(=O)N2CCc3ccccc32)cn1C	-19.5%	?	·	?	·	?
CCC(C)NC(=O)Cn1c(=O)n(Cc2ccc(C(=O)NCc3ccc(C)cc3)cc2)c(=O)c2ccccc21 (configuration not stated)	23.8%	?	·	-5.3%[59 µM]	·	-22.9%
CCn1cc(CN2CCc3c([nH]c4ccccc34)C2c2cccc(O)c2)c(C)n1 (configuration not stated)	-6.0%	?	-0.8%	?	-0.2%	-17.6%[57.1 µM]
O=C(O)C1=NN(c2ccccc2)C(=O)CC1	29.2%	?	7.2%	-2.4%	8.3%	-2.8%
COc1ccc(C(=O)Oc2ccc(C3NC(=O)c4c(sc5c4CCN(C)C5)N3)cc2OC)cc1 (configuration not stated)	?	6.7%	·	25.9%[59 µM]	·	56.2µM*
Cc1c(Cl)c([N+](=O)[O-])nn1CC(=O)N1CCc2ccccc2C1	15.8%	-0.8%	-8.9%	25.9%[0.0925 µM]	-6.7%	-8.2%
COc1ccc(CCN(C)C(=O)C2CC(=O)N(Cc3ccc(C)cc3)C2)cc1OC (configuration not stated)	26.0%	3.6%	-2.2%	0.0%[59 µM]	·	-3.0%
CC[C@H](C)[C@@H](NC(=O)O[C@H]1C(=O)c2ccc(OC)cc2O[C@@H]1c1ccc2c(c1)OCO2)C(=O)OC	·	·	·	·	-1.3%	·
Cc1ccc(Cn2ccc(=O)c(OCc3c(Cl)cccc3Cl)c2C)cc1	62.2%	?	·	80.9%	17.8µM*	15.3%
COc1cc(C(=O)N2CCNC(=O)C2CC(=O)Nc2ccc(C)c(C)c2)cc(OC)c1OC (configuration not stated)	42.2%	-16.8%	·	9.2%[59 µM]	·	-4.1%
O=C(N/N=C\c1ccc([N+](=O)[O-])o1)C1COc2ccccc2O1 (configuration not stated)	39.2%	-15.7%	-1.7%	56.2µM*	-1.4%	-10.7%
CCOC(=O)CNC(=O)CSc1nc(-c2ccccc2)ns1	-24.4%	-5.1%	11.2%	10µM*	17.8µM*	-11.7%
O=C(NCc1cccnc1)c1cc2nc(-c3cccs3)cc(C(F)(F)Cl)n2n1	44.7%	-36.1%	4.6%	50.1µM*	-9.7%	-5.6%
N#C/C(=C(/O)CCCl)c1ccccn1	31.4%	?	-1.5%	31.6µM*	-19.8%	?
CC(C)CCn1c(O)c(N=Nc2ccccn2)c2ccccc21	63.9%	-1.3%	-6.0%	31.9%[59 µM]	-15.7%	-9.5%
C/C(=N\NC(=O)Cc1c(F)cccc1Cl)c1cccnc1	58.1%	-2.5%	·	50.1µM*	-5.1%	-13.1%
O=C(COc1cccc2c1CCN(Cc1ccc(Br)cc1)C2=O)NCc1ccco1	-31.5%	?	-6.1%	?	-13.5%	50.1µM*
